Compound activity: PubChem BioAssay, The Scripps Research Institute Molecular Screening Center
Compounds with a hit are over-represented: about 4.1% of the library has one in this group of screens.
UHRF1 binding: human UHRF1 methylated DNA binding inhibitors; UHRF1 binding to methylated oligo, TR-FRET; inhibition, % at 4.4 µM; hit rate 0.75% among 370,000; in the data active = inhibition above about 21%;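 also: UHRF1 SRA domain binding a hemimethylated CpG hairpin DNA probe; 0% = median of test compound wells and 100% = reference inhibitor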
LEDGF integ inh: blocks HIV-1 LEDGF/p75-dependent DNA integration; TR-FRET IN-LEDGF/p75 DNA integration, Eu/Cy5; inhibition, % at 3.7 µM; hit rate 0.64% among 370,000; AID 743269;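 active = inhibition above the screen-wide mean plus 3 SD, cut at about 13% in these data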;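 also: signal is the Cy5 over europium emission ratio at 671 and 618 nm; 0% = plate median of compound wells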
ABHD5-PLIN5 inh: inhibitors of human ABHD5-perilipin-5 interaction | Q00G26+Q8WTS1 | Split G. princeps luciferase complementation, luminescence, 4 h | inhibition, % at 4 µM | hit rate 0.78% among 360,000 | AID 602281;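 active = inhibition above the mean inhibition across every tested compound plus 3 SD, cut at about 22% in these data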;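 also: 0% = DMSO only wells and the 100% control is not disclosed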
MBD2 DNA inh: MBD2-methylated oligo binding inhibition; AID 686964; Q9UBB5; TR-FRET, MBD2 binding to methylated oligonucleotide; inhibition, % at 4.4 µM; hit rate 0.31% among 370,000; in the data active = inhibition above about 13%
rCAG binder: binds r(CAG) RNA repeats; r(CAG) RNA repeat, TO-PRO-1 dye displacement fluorescence; inhibition, % at 3 µM; hit rate 1.3% among 370,000;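 active = inhibition above the plate cutoff, the mean of all test compounds on that plate plus 3 SD, cut at about 35% in these data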;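 also: 0% = DMSO alone and 100% = 100 µM mitoxantrone as full dye displacement; higher means more dye released from RNA so lower well fluorescence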
PRMT1 FP inh: PRMT1 (human) inhibition, primary screen. recombinant PRMT1, activity-based probe fluorescence polarization. inhibition, % at 2.79 µM. hit rate 1.3% among 370,000. AID 652257;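 active = inhibition above about 21% made by adding two undisclosed values, limit read from the data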
Target sequence (Q99873 whole entry, looked up): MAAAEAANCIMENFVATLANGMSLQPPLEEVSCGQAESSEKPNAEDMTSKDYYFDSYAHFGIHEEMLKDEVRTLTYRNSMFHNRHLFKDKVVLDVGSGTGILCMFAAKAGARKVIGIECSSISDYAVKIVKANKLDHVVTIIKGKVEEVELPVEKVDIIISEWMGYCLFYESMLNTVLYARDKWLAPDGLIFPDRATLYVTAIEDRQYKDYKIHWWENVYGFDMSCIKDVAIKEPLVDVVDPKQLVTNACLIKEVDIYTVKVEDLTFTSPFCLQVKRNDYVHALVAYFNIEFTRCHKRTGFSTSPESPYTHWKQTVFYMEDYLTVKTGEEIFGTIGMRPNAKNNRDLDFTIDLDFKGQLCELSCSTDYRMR
rCAG bind conf: r(CAG) RNA repeat binding, confirmation | shares compounds with rCAG binder | TO-PRO-1 dye displacement fluorescence | inhibition, % at 3 µM | hit rate 70% among 4,300 | AID 652065;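 active = inhibition above a per-plate cutoff, the mean inhibition of sample wells plus 3 SD, cut at about 35% in these data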;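 also: loss of TO-PRO-1 fluorescence as compound displaces dye from 1x1 AA loop RNA; 0% = DMSO only wells and 100% = 100 µM mitoxantrone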
dCAG dye counter: counter-screen for rCAG RNA binders: DNA CAG dye complex inhibitors; shares compounds with rCAG binder; d(CAG) DNA oligo TO-PRO-1 dye displacement, fluorescence; inhibition, % at 3 µM; hit rate 94% among 4,300; AID 652068;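 active = inhibition above its plate's cutoff, the mean test-well inhibition plus 3 SD, cut at about 4.8% in these data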;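 also: 0% = DNA dye mix with DMSO and 100% = 100 µM mitoxantrone; hits displace the dye from DNA and so lower well fluorescence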
dCAG dye DR: counter-screen for rCAG binders: inhibitors of DNA CAG TO-PRO-1 complex; hit rate 20% among 250; IC50, µM; shares compounds with rCAG binder; DNA CAG/GTC duplex TO-PRO-1 dye displacement fluorescence; in the data active = IC50 below about 10 µM
The depositor's hits bear a star; i = inactive; / = no result given.

SMILES	UHRF1 binding	LEDGF integ inh	ABHD5-PLIN5 inh	MBD2 DNA inh	rCAG binder	PRMT1 FP inh	rCAG bind conf	dCAG dye counter	others
Cc1ccccc1C(=O)Nc1cccc(C(=O)Nc2ccccc2C(=O)O)c1	1	-5	0	4	36*	5	23	3
C/C=C/c1ccc(O)c(OC)c1	-6	5	-4	-10	2	-3	/	/
CCCCc1ccc(S(=O)(=O)NC(=O)C2(C)CCN2C(=O)CCc2cccs2)cc1 (configuration not stated)	14	-1	-11	3	44*	0	36*	9.9*
S=C(NCc1cccc(Cl)c1)OC1CCC12CCC(c1ccccc1)CC2 (configuration not stated)	-3	-3	/	-3	4	-2	/	/
COc1ccc(/C(N)=N/OC(=O)Cc2cccs2)cc1	1	1	-11	2	47*	-1	1	0
CCc1nnc(NS(=O)(=O)c2ccc(N3C(=O)C4CC=C(Cl)CC4C3=O)cc2)s1 (configuration not stated)	-2	3	5	-1	49*	0	26	7.6*
Cc1ccc(N=C2S/C(=C\c3cn(CC(=O)O)c4ccccc34)C(=O)N2C)cc1	-4	3	2	-11	77*	1	76*	36*
C[C@H](CO)N1C[C@H](C)[C@@H](CN(C)Cc2ccc3c(c2)OCO3)Oc2c(NC(=O)C3CCCCC3)cccc2C1=O	0	1	9	-6	6	-1	/	/
O=Cc1ccc(-c2cccs2)s1	1	5	-12	-3	0	-5	/	/
CCCCNc1c(-c2ccc(OC)c(SC(C)CC)c2)nc2ccc(Cl)cn12 (configuration not stated)	1	4	-11	4	3	3	/	/
COc1cccc(/C=C2/SC(=S)N(CCCC(=O)Nc3ccc(O)cc3)C2=O)c1	-1	1	11	2	10	-2	/	/
c1cnc(SCC2CCCCC2)c(-c2nc3ccccc3[nH]2)c1	-3	5	/	-5	0	-7	/	/
CC(C)OP(=O)(OC(C)C)C1(NS(=O)(=O)c2ccc(Cl)cc2)C=C(Cl)C(=O)C(Cl)=C1	1	1	7	-1	40*	30*	27	5.9*
CC(C)CN1C(=O)C[C@]2(C(=O)N(C)c3ccc(NS(=O)(=O)C4CC4)cc32)C1c1ccccc1 (some centres not stated)	5	10	/	-3	1	-9	/	/
COC(=O)c1sc(N2C(=O)C(O)=C(C(=O)c3ccc(C)o3)C2c2ccc([N+](=O)[O-])cc2)nc1C (configuration not stated)	-2	0	-6	-2	66*	6	68*	28*	dCAG dye DR=3.3*
CCCCCCCCCCS(=O)(=O)N/N=C/c1ccc([N+](=O)[O-])cc1	-3	6	-2	-2	42*	4	52*	16*
CC1(C(=O)NS(=O)(=O)c2ccccc2Cl)CCN1C(=O)c1ccccc1CCc1ccccc1 (configuration not stated)	1	1	-6	0	57*	-1	63*	19*
O=C(Nc1nnc(C2CC2)o1)c1ccc(S(=O)(=O)N2CCCc3ccccc32)cc1	-4	5	-2	-5	36*	-6	32	11*
COc1ccc(C(=O)Cn2c(NCCO)nc3ccccc32)cc1OC	3	-3	1	-1	-2	-5	/	/
COc1cccc(CNC(=O)CCC2CCCN(C(=O)c3ccc(OC)c(F)c3)C2)c1 (configuration not stated)	2	-1	-3	-5	-7	3	/	/
O=C(O)C1CCCN1c1nc(-c2ccc(Cl)c(Cl)c2)cc(C(F)(F)F)n1 (configuration not stated)	1	6	0	-5	44*	-2	43*	12*	dCAG dye DR=>30
